Laboratory results from PubChem BioAssay (Tox21).
Where “and” joins values, the source holds several entries; their conditions need not be identical. Identical values can stand only once. Some structures have more than one record in an assay (separate samples or runs), and their calls can disagree. Calls of active or inactive are those of the source. Unless noted, the call rests on the fitted dose curve; in most records, active means well fitted curve in the direction sought with a large enough effect in the repeat runs; inconclusive means weak or mixed curves; inactive means no such curve, though single readings can be large; an effect the other way counts as inactive or inconclusive.

Experiments:
[1] = qHTS assay to identify small molecule antagonists of the thyroid receptor (TR) signaling pathway - cell viability counter screen (AID 743064); further: nearly all actives have a fitted effect of over 50% in size; further: potency means the concentration at half of the fitted maximal effect
How it was run: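 GH3.TRE-Luc rat pituitary cells dosed after 4 hr plating, co-stimulated with T3 at 1 nM final, incubated 23.5 h at 37 C. Viability measured in the same wells by CellTiter-Fluor fluorescence after 30 min further at 37 C.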

[2] = test system: thyroid hormone receptor (rat, GH3 cells); test: qHTS assay to identify small molecule agonists of the thyroid receptor (TR) signaling pathway (AID 743066; calls by dose curve)
[3] = qHTS assay to identify small molecule antagonists of the estrogen receptor alpha (ER-alpha) signaling pathway - cell viability counter screen (AID 743074; calls by dose curve;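 further: HEK293 cells carrying ER-alpha-UAS-bla reporter stimulated with 17beta-estradiol; nearly all actives have a fitted effect of over 45% in size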; further: potency means the concentration at half of the fitted maximal effect)
[4] = qHTS assay to identify small molecule antagonists of the estrogen receptor alpha (ER-alpha) signaling pathway using the BG1 cell line - cell viability counter screen (AID 743081);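 further: compound given together with 17beta-estradiol as the ER stimulus; nearly all actives have a fitted effect of over 45% in size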; further: potency means the concentration at half of the fitted maximal effect
[5] = target: Estrogen receptor (Homo sapiens) (UniProt P03372); test: qHTS assay to identify small molecule agonists of the estrogen receptor alpha (ER-alpha) signaling pathway (AID 743075; calls by dose curve;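 further: HEK293 GripTite cells with ER-alpha and UAS-driven beta-lactamase reporter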; further: potency means the concentration at half of the fitted maximal effect)
Aromatase (Homo sapiens) = Aromatase (Homo sapiens) (UniProt P11511); test: qHTS assay to identify aromatase inhibitors (AID 743083); further: nearly all actives have a fitted effect of over 55% in size; further: potency means the concentration at half of the fitted maximal effect
[6] = target: Estrogen receptor (Homo sapiens) (UniProt P03372); test: qHTS assay to identify small molecule antagonists of the estrogen receptor alpha (ER-alpha) signaling pathway (AID 743069; active means well fitted curve in the direction sought with a large enough effect in the signal ratio in the repeat runs, not every such curve was filed as active; inconclusive means weak or mixed curves, or effect the other way; inactive means no such curve, though single readings can be large or run the other way; the % refers to the signal ratio; further: potency means the concentration at half of the fitted maximal effect)
How it was run: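 Antagonist mode: compounds in DMSO were co-added with 17beta-estradiol to ER-alpha-bla HEK293 cells (2% charcoal-stripped serum) and left 18 h at 37C. Reporter inhibition was measured as FRET fluorescence after 2 h LiveBLAzer substrate at room temperature.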

[7] = target: Estrogen receptor (Homo sapiens) (UniProt P03372); test: qHTS assay to identify small molecule agonists of the estrogen receptor alpha (ER-alpha) signaling pathway using the BG1 cell line (AID 743079); further: nearly all actives have a fitted effect of over 20% in size; further: potency means the concentration at half of the fitted maximal effect
[8] = qHTS assay to identify small molecule antagonists of the estrogen receptor alpha (ER-alpha) signaling pathway using the BG1 cell line (AID 743080; calls by dose curve;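 further: BG1 cells stimulated with 17beta-estradiol alongside compound; nearly all actives have a fitted effect of over 25% in size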; further: potency means the concentration at half of the fitted maximal effect)
How it was run: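 Readout is ONE-Glo luminescence, taken 30 min at room temperature after reagent addition, preceded by a CellTiter-Fluor viability read; BG1-Luc-4E2 cells had received compound and 17beta-estradiol for 21.5 h at 37 C.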

[9] = qHTS assay to identify small molecule antagonists of the thyroid receptor (TR) signaling pathway (AID 743065); further: series mostly up to about 70 µM; nearly all actives have a fitted effect of over 55% in size
How it was run: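 Antagonism measured as loss of luciferase signal in GH3 cells stably carrying a TRE-luciferase reporter, co-treated with compound and T3 (1 nM final) for 23.5 h at 37 C. Viability was read in the same well by CellTiter-Fluor.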

Measured: Potency

Sequence of Aromatase (Homo sapiens) (P11511 whole entry, looked up): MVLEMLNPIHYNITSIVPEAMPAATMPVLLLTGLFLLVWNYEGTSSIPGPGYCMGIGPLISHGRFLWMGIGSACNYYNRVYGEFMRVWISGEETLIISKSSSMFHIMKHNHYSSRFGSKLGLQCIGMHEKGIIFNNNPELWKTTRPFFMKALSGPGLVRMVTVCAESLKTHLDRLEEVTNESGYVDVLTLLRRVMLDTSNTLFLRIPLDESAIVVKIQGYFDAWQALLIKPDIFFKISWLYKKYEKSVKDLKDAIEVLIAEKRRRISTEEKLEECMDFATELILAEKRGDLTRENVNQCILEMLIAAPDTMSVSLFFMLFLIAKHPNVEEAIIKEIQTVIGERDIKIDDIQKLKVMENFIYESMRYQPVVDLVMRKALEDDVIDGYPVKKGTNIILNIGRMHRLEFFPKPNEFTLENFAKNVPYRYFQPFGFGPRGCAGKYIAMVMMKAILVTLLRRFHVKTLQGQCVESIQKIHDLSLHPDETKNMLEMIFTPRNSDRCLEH
Sequence of Estrogen receptor (Homo sapiens) (P03372 whole entry, looked up): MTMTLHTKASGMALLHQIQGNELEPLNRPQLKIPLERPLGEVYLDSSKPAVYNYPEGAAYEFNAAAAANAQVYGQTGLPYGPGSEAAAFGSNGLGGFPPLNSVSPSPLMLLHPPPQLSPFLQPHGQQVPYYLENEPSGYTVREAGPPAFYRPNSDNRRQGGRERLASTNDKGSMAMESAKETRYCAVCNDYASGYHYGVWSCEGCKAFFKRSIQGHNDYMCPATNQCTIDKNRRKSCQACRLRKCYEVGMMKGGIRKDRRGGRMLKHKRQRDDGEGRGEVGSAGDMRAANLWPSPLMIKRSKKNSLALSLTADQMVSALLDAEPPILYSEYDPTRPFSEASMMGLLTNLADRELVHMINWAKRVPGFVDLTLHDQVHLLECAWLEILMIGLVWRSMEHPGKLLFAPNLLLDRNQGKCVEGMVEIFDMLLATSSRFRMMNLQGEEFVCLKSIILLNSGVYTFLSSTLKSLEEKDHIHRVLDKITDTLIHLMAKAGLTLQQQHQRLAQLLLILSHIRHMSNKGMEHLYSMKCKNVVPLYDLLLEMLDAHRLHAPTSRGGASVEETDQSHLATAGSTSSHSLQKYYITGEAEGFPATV

CC(=O)Nc1ccc(OC(C)=O)cc1
inactive: [1] | [2] | [3] | [4]

C[C@H]1O[C@@H](O[C@H]2CC[C@@]3(C)[C@H](CC[C@@H]4[C@@H]3C[C@@H](O)[C@]3(C)[C@@H](C5=CC(=O)OC5)CC[C@]43O)C2)C[C@H](O)[C@@H]1O[C@H]1C[C@H](O)[C@H](O[C@H]2C[C@H](O)[C@H](O[C@@H]3O[C@H](CO)[C@@H](O)[C@H](O)[C@H]3O)[C@@H](C)O2)[C@@H](C)O1
active: [3] 0.268 µM
inactive: [1] | [2] | [5] | [4] | Aromatase (Homo sapiens)

CC/C=C\C/C=C\C/C=C\C/C=C\C/C=C\C/C=C\CCC(=O)O
not listed: [9]
inactive: all other assays above

CC(C)Cc1ccc([C@H](C)C(=O)O)cc1
not listed: [9]
inactive: all other assays above

C=CC1=C(C(=O)O)N2C(=O)[C@@H](NC(=O)/C(=N/OCC(=O)O)c3csc(N)n3)[C@H]2SC1 (stereo in doubt)
not listed: [9]
inactive: all other assays above

NCC(O)CC(=O)O (stereo unspecified)
active: [7] 16.8 µM
not listed: [6] | [9]
inactive: all other assays above

CC(=O)O[C@H]1C[C@@H]2CC[C@@H]3[C@H](CC[C@@]4(C)[C@H]3C[C@H]([N+]3(C)CCCCC3)[C@@H]4OC(C)=O)[C@@]2(C)C[C@@H]1[N+]1(C)CCCCC1
not listed: [3] | [9]
inactive: all other assays above

COC(=O)[C@H]1[C@H]2C[C@H]3c4[nH]c5ccccc5c4CCN3C[C@H]2CC[C@@H]1O
not listed: [9]
inactive: all other assays above

NC(N)=NCc1cccc(I)c1
active: [8] 21.1 µM and 11.9 µM
not listed: [7] | [9]
inactive: all other assays above

CCN(CC)CCn1c(=O)c(Cc2ccc(OC)cc2)nc2ccccc21
active: [1] 26.6 µM
not listed: [9]
inactive: all other assays above

C[S+](C)CCC(N)C(=O)O (stereo unspecified)
not listed: [6] | [9]
inactive: all other assays above

COc1c(O)cc2c(c1O)[C@@H]1O[C@H](CO)[C@@H](O)[C@H](O)[C@H]1OC2=O
not listed: [3] | [9]
inactive: all other assays above

N#Cc1c(N(CC(=O)O)CC(=O)O)sc(C(=O)O)c1CC(=O)O
not listed: [7] | [9]
inactive: all other assays above

C/C(=C(/CCO)SSCC1CCCO1)N(C=O)Cc1cnc(C)nc1N (stereo unspecified)
inactive and 29.8 µM (active): Aromatase (Homo sapiens)
not listed: [9]
inactive: all other assays above

Cc1onc(-c2c(F)cccc2Cl)c1C(=O)N[C@@H]1C(=O)N2[C@@H]1SC(C)(C)[C@@H]2C(=O)O
inactive: [1] | [2] | [3] | [4] | Aromatase (Homo sapiens)

CCc1ncnc2cc(OC)c(OC)cc12
not listed: [9]
inactive: all other assays above

O=C1[O][Bi][O]c2ccccc21
not listed: [6] | [9]
inactive: all other assays above

O=S(=O)(O)CC(S)CS (stereo unspecified)
inactive: [1] | [2] | [3] | [4] | Aromatase (Homo sapiens)

NC(N)=NCC1COC2(CCCCC2)O1 (stereo unspecified)
inactive: [1] | [2] | [3] | [4] | Aromatase (Homo sapiens)

O=C1CC[C@@H](C(=O)N[C@H]2C[C@@H]2c2ccccc2)N1
not listed: [2] | [9]
inactive: all other assays above

S=C1NC=NC2N=CNC12 (stereo unspecified)
inactive: [1] | [2] | [4] | Aromatase (Homo sapiens)
active: [3] 11 µM

Cc1cc(C(=O)NCCc2ccc(S(=O)(=O)NC(=O)NN3CCCCCC3)cc2)no1
inactive: [1] | [2] | [3] | [4] | Aromatase (Homo sapiens)

CN1C(C(=O)Nc2ccccn2)C(=O)c2sc(Cl)cc2S1(=O)=O (stereo unspecified)
not listed: [1] | [4]
inactive: all other assays above

CC(=O)[C@]1(O)Cc2c(O)c3c(c(O)c2[C@@H](O[C@H]2C[C@H](N)[C@H](O)[C@H](C)O2)C1)C(=O)c1ccccc1C3=O
active: [1] 0.119 µM | [5] 3.38 µM [inconclusive] | [4] 3.35 µM | Aromatase (Homo sapiens) 3.35 µM

O=C(O)[C@H]1CN(C/C=C/P(=O)(O)O)CCN1
inactive: [9] | [2] | [3] | [4] | Aromatase (Homo sapiens)

CNC(=O)C[C@@H](N)C(=O)N[C@@H](C(=O)N[C@@H]1C(=O)N2[C@@H]1SC(C)(C)[C@@H]2C(=O)O)c1ccc(O)cc1
not listed: [2] | [9]
inactive: all other assays above

CC(C)CCC[C@@H](C)[C@H]1CC[C@H]2[C@@H]3CC[C@@H]4C[C@H](O)CC[C@]4(C)[C@H]3CC[C@]12C
not listed: [1]
inactive: all other assays above

N=C(N)c1ccc(/C=C/c2ccc(C(=N)N)cc2O)cc1
not listed: [1] | [6]
inactive: all other assays above

O=C(O)c1cc2cc(Cc3cccnc3)ccc2o1
active: [7] 18.8 µM
not listed: [1] | [5]
inactive: all other assays above

CC(C)(S)C(=O)N[C@@H](CS)C(=O)O
inactive: [1] | [3] | [4] | Aromatase (Homo sapiens)

COC(=O)C[C@](O)(CCCC(C)(C)O)C(=O)O[C@@H]1C(OC)=CC23CCCN2CCc2cc4c(cc2[C@H]13)OCO4 (stereo partly specified)
active: [1] 0.0596 µM | [6] 674 nM [inconclusive] and 1.2 µM [inconclusive] | [8] 168 nM | Aromatase (Homo sapiens) 29.8 nM and 23.7 nM
inactive: [3] | [5] | [4]

CCCCCCCC1CCC(=O)O1 (stereo unspecified)
inactive: [9] | [2]

O=C(CCCCCCCCc1cccnc1)N1CCC(C=C(c2ccccc2)c2ccccc2)CC1
active: [1] 27.3 µM | [3] 43.6 µM

Cc1ncc(C[n+]2csc(CCOP(=O)(O)O)c2C)c(N)n1
inactive: [1] | [3] | [4] | Aromatase (Homo sapiens)

C[C@@H]1C(=O)NC2=Nc3cccc(Cl)c3CN21
inactive: [1] | [2] | [3] | [4] | Aromatase (Homo sapiens)
